SMILES strings stand for the structures. Unmarked numbers belong to inactive results. Results filed as inconclusive are left out. Active and inactive are the calls of the source. The call rests on the fitted dose curve; in most records, active means well fitted curve in the direction sought with a large enough effect; inconclusive means small, poorly fitted or top-dose-only effect, or another doubt; inactive means no such curve, though single readings can be large; an effect the other way counts as inactive or inconclusive.

For test [1], the target named is Glutathione peroxidase 1 (Homo sapiens) (UniProt P07203). The test is described as follows: Primary qHTS Assay for Inhibitors of Recombinant Selenoprotein Glutathione Peroxidase 1 (GPX1) (AID 1845191). Further: nearly all actives have a fitted effect of over 65% in size. The essentials:
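10 nM GPX1 + cpd, 30 min RT; start w/ 1 mM GSH, 0.5 mM cumene hydroperoxide, 0.5 mM NADPH, 100 nM GR, 0.01% BSA; buffer 50 mM Tris-HCl pH 7.5, 2 mM EDTA, 150 mM NaCl; Fl 340/450, 0 & 15 min.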
A general note: In qHTS, concentration-response curves come from the screen itself.

The target of test [2] is Phospholipid hydroperoxide glutathione peroxidase GPX4 (Homo sapiens) (UniProt P36969). The experiment in a line: Primary qHTS Assay for Inhibitors of Recombinant Selenoprotein Glutathione Peroxidase 4 (GPX4) (AID 1845192). Further: nearly all actives have a fitted effect of over 65% in size. The essentials: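 NADPH consumption, followed by fluorescence at 340/450 nm between 0 and 15 min, reports GPX4 activity via coupled glutathione reductase (100 nM). Enzyme 200 nM was pre-exposed to compound 30 min; 0.5 mM cumene hydroperoxide and 1 mM GSH served as substrates.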
Phospholipid hydroperoxide glutathione peroxidase GPX4 (Homo sapiens), sequence (P36969 whole entry, looked up): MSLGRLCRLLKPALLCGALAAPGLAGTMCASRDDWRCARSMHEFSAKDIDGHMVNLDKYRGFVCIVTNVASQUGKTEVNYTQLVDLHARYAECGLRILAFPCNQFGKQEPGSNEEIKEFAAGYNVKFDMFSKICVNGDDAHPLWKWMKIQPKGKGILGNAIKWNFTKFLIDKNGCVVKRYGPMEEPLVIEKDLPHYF

Test [3] concerns the target Luciferin 4-monooxygenase (Photinus pyralis) (UniProt P08659). The experiment in a line: Primary firefly luciferase (FLuc) qHTS assay for identification of artifact compounds. (AID 1845220). Further: nearly all actives have a fitted effect of over 60% in size. Further: potency means the concentration at half of the fitted maximal effect. The method in brief:
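Compounds sat 15 min at room temperature with 10 uM luciferin and 10 uM ATP (pH 7.6 Tris acetate). Firefly luciferase (10 nM final) was then added, and luminescence was read 5 min later. Data normalized to no-enzyme and DMSO controls were Hill-fitted.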

In test [4] the test system is Nanoluciferase (engineered Oplophorus gracilirostris luciferase). The test is described as follows: Primary Nanoluciferase (NLuc) qHTS assay for identification of artifact compounds. (AID 1845222). Further: series mostly up to about 54 µM. The essentials: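 Luminescence from secreted NLuc (filtered, 1:55-diluted S16 cell medium) read 5 min after Nano-Glo substrate; compounds preincubated 15 min, RT. Hill fits of inhibition normalized to DMSO and no-enzyme.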

The nature of test [5]: Primary redox qHTS assay for identification of artifact compounds. (AID 1845223). The essentials:
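Amplex Red (25 uM) and HRP (250 mU/mL) in HBSS, with compounds for 15 min, then 250 uM DTT for 30 min, room temperature, dark. Fluorescence 525/598 nm read; normalized to DMSO and 10 uM DA3003; Hill fit.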

Test [6] is described as follows: Primary fluorescence-based thiol-reactive (MSTI) qHTS assay for identification of artifact compounds. (AID 1845221). Further: nearly all actives have a fitted effect of over 65% in size. Further: potency means the concentration at half of the fitted maximal effect. The method in brief: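 MSTI probe at 4 uM final in 2% DMSO/PBS pH 7.4; compounds, 1 h at room temperature in dark. Fluorescence Ex/Em 525/598 nm, normalised to Acetyl-MSTI and MSTI, fitted to 4-parameter Hill.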

Glutathione peroxidase 1 (Homo sapiens), sequence (P07203 whole entry, looked up): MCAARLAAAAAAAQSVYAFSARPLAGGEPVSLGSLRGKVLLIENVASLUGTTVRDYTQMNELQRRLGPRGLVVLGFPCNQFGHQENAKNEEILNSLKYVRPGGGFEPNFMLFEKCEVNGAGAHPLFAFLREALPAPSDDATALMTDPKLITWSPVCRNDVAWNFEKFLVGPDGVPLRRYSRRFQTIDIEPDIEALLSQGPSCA

As to `C=CC(=O)N1CCC[C@@H](n2nc(-c3cccc(C(=O)Nc4ccc(C(C)C)c(C)c4)c3)c3c(N)ncnc32)C1`, the Potency entry in test [1], in test [2], in test [4] and in test [5] was “inactive” throughout. Besides, the Potency in test [3] was 6.75 µM (active).
Consider `COc1cccc(NCCC2(c3ccccc3)CC(C)(C)OC(C)(C)C2)c1`, for which the Potency result in test [1], in test [2], in test [3], in test [4] and in test [5] was “inactive” in each case.
Turning to `Clc1ncoc1-c1c[nH]c2ccccc12`, the Potency result in test [1], in test [2], in test [3], in test [4] and in test [5] was “inactive” throughout.
Turning to `OC1C=C2C3CN(Cc4cc5c(cc43)OCO5)C2CC1O` (stereo not drawn), the Potency result in test [1], in test [2], in test [3], in test [4] and in test [5] was “inactive” in each case.
In the case of `Cc1ccc(N2CCN(CCC3NC(=O)c4ccccc43)CC2)cc1C` (stereo not drawn), the Potency result in test [1], in test [2], in test [3], in test [4] and in test [5] was “inactive” in each case.
Regarding `COc1cc(OC)c(NC(=O)c2ccc(Cc3cc4c(cc3C)C(C)(C)CCC4(C)C)o2)c(OC)c1`, the Potency entry in test [1], in test [2], in test [3], in test [4] and in test [5] was “inactive” each time.
In the case of `COc1cc2ncnc(Nc3ccc(O)c(Br)c3)c2cc1OC`, the Potency entry in test [1], in test [2], in test [3], in test [4] and in test [5] was “inactive” in each case.
With `COC1C(OC(=O)/C=C/C=C/C=C/C=C/C(=O)O)CCC2(CO2)C1C1(C)OC1CC=C(C)C` (stereo not drawn), the Potency entry in test [1], in test [2], in test [3], in test [4] and in test [5] was “inactive” in each case.
As for `CCOc1cn(-c2ccc(F)cc2C)nc1C(=O)Nc1ccc(Oc2ccnc3cc(OC)c(OC)cc23)c(F)c1`, the Potency result in test [1], in test [2], in test [3], in test [4] and in test [5] was “inactive” each time.
Regarding `COc1ccc2c(c1)C(C(=O)N(Cc1ccc(N(C)C)cc1)c1ccc(C(C)C)cc1)CCC2` (stereo not drawn), the Potency entry in test [1], in test [2], in test [3], in test [4] and in test [5] was “inactive” each time.
Turning to `CCC(CC)Nc1nc(C)c(-c2ccc(OC(F)(F)F)cc2OC)nc1OC`, the Potency result in test [1], in test [2], in test [3], in test [4] and in test [5] was “inactive” in each case.
Take `O=c1nc(-c2ccccn2)sc2ccccc12`: the Potency entry in test [1], in test [2], in test [3], in test [4] and in test [5] was “inactive” in each case.
With `Cc1c(F)ccc(C(=O)Nc2cc([N+](=O)[O-])ccc2N2CCN(C)CC2)c1Cl`, the Potency result in test [1], in test [2], in test [3], in test [4] and in test [5] was “inactive” throughout.
`CC1(C)CC[C@]2(C(=O)O)CC[C@]3(C)C(=CCC4[C@@]5(C)C[C@@H](O)[C@H](O)[C@@](C)(CO)C5CC[C@]43C)[C@@H]2[C@@H]1O` (stereo partly drawn): the Potency result in test [1], in test [2] and in test [4] was “inactive” in each case. The Potency in test [6] was 10.3 µM (active).
Take `CCN(CC)C(=O)C(c1ccccc1)N1CCN(c2ccc(NC(=O)c3ccccc3-c3cccnc3)cc2F)CC1` (stereo not drawn): the Potency result in test [1], in test [2], in test [3], in test [4] and in test [5] was “inactive” each time.
With `O=C1COC2(CCN(S(=O)(=O)c3ccc(-c4ccc5cccnc5c4)cc3)CC2)CN1C1CC1`, the Potency entry in test [1], in test [2], in test [6] and in test [4] was “inactive” each time.
Take `C/C1=C/CCC2=CC(OC2=O)C(C)(C)/C=C/C1=O` (stereo not drawn): the Potency result in test [1], in test [2], in test [3], in test [4] and in test [5] was “inactive” in each case.
Turning to `CN1CCN(C2=Nc3ccccc3Nc3ccc(Cl)cc32)CC1`, the Potency entry in test [1], in test [2], in test [3], in test [4] and in test [5] was “inactive” each time.
Regarding `O=[N+]([O-])c1ccc(Oc2ccc3c(c2)CCC(c2ccccc2)O3)nc1` (stereo not drawn), the Potency result in test [1], in test [2], in test [3], in test [4] and in test [5] was “inactive” in each case.
With `COC1CCN(c2cccc(-c3cc(NC(C)=O)nc(-n4nc(C)cc4C)n3)n2)CC1`, the Potency entry in test [1], in test [2], in test [6], in test [4] and in test [5] was “inactive” in each case.
In the case of `O=c1[nH]cnc2c([C@@H]3N[C@H](CO)[C@@H](O)[C@H]3O)c[nH]c12`, the Potency entry in test [1], in test [2], in test [3], in test [4] and in test [5] was “inactive” each time.
Consider `C=C1CC[C@@H](O)[C@]2(C)CC[C@H]3C(=C)C(=O)O[C@@H]3[C@@H]12`, for which the Potency entry in test [1], in test [2], in test [3], in test [4] and in test [5] was “inactive” in each case.
For `CC(C)C[C@@H](C(=O)N[C@@H](Cc1ccc(OCc2ccccc2)cc1)C(=O)NC(C)(C)C)N(C)Cc1ccc(C(C)(C)C)cc1`, the Potency entry in test [1], in test [2], in test [3], in test [4] and in test [5] was “inactive” each time.
For the compound `COc1cc2c(cc1OC(C)C)[C@H](c1ccc(Cl)cc1)N(c1ccc(N(C)CC3CCC(N4CCN(C)C(=O)C4)CC3)cc1)C(=O)C2` (stereo partly drawn), the Potency entry in test [1], in test [2], in test [3], in test [4] and in test [5] was “inactive” each time.
As for `C/C1=C\CCC2=CC(OC2=O)C(C)(C)/C=C/C1=O` (stereo not drawn), the Potency entry in test [1], in test [2], in test [3], in test [4] and in test [5] was “inactive” each time.
In the case of `COc1ccc([C@H](Cc2ccncc2)c2ccccc2)cc1OC1CCCC1`, the Potency entry in test [1], in test [2], in test [3], in test [4] and in test [5] was “inactive” in each case.
As for `CC[C@@H](C)[C@@H]1OC2(C=C[C@H]1C)C[C@@H]1C[C@H](C/C=C(\C)[C@H](O[C@H]3C[C@H](OC)[C@H](O[C@H]4C[C@H](OC)[C@H](NC(C)=O)[C@H](C)O4)[C@H](C)O3)[C@H](C)/C=C/C=C3\CO[C@H]4[C@H](O)C(C)=C[C@@H](C(=O)O1)[C@@]34O)O2` (stereo partly drawn), the Potency result in test [1], in test [2], in test [3], in test [4] and in test [5] was “inactive” throughout.
